Measurements published in PubChem BioAssay AID651956 (Broad Institute, 2012).
Measured potencies and affinities stand elsewhere. Results filed as inconclusive are left out.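 Rule for the calls: active = in every test run, a fitted half-maximal concentration for signal decrease at or below twice the highest tested concentration; inconclusive = runs disagree, flat 30 to 70% decrease, or poor fit; inactive = the rest.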

Experiment: miR-122 activators in hepatoma reporter cells, dose response, cell-based, Huh7 psiCHECK-miR122, Renilla luciferase, cherry-picked (AID 651956);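 note: Renilla luciferase from a miR-122 sensor reporter so lower signal means miR-122 activation; 0% = median neutral control wells and -100% = median positive control wells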
Conditions: 48 h; series mostly up to 35 µM; activity change, negative = signal decrease: at the top concentration

Activity change, negative = signal decrease, inactive:
CCCNC(=O)Nc1ccc2c(c1)OC[C@H](C)N(CCC)C[C@H](C)[C@H](OC)CN(C)C2=O 70%, COc1cccc(NC(=O)Nc2ccc3c(c2)C(=O)N(C)[C@@H]2CC[C@H](CC(=O)O)O[C@H]2CO3)c1 -9.26%, CN1C(=O)c2cc(NC(=O)c3ccno3)ccc2OC[C@H]2O[C@@H](CC(=O)NCC3CC3)CC[C@@H]21 -30.3%, CN(C)CCCN(C(=O)CCc1ccccc1)c1nc2ccc(Br)cc2s1 -98.6%, CCC(=O)N1[C@H](CO)[C@H](c2ccccc2)[C@@H]1CN(C(C)C)S(C)(=O)=O 113%, COC(=O)c1c(N)nc(C)n1-c1ccc(OC)cc1 -18.8%, COCC(=O)Nc1ccc2c(c1)C(=O)N(C)[C@@H]1CC[C@H](CC(=O)N3CCc4ccccc4C3)O[C@H]1CO2 -21.2%, C[C@@H]1CN([C@@H](C)CO)S(=O)(=O)c2ccc(-c3ccccc3F)cc2O[C@@H]1CN(C)Cc1cccnc1 -68.3%, CCC(=O)N1[C@H](CO)[C@@H](c2ccccc2)[C@H]1CN(C(C)C)S(C)(=O)=O -18.1%, CN1C(=O)c2cc(NC(=O)Nc3ccccc3F)ccc2OC[C@@H]2O[C@H](CC(=O)O)CC[C@@H]21 3.48% [at 30 µM], Cc1cc(C)cc(OCC(O)CN2CCC(CN3C(=O)c4cccc5cccc(c45)C3=O)CC2)c1 (stereo not drawn) 1.75%, CNC(=O)C[C@@H]1CC[C@@H]2[C@H](COc3ccc(NC(=O)NC(C)C)cc3C(=O)N2C)O1 128%, CCCNC(=O)C[C@H]1CC[C@@H]2[C@@H](COc3ccc(NC(=O)c4ccc5c(c4)OCO5)cc3C(=O)N2C)O1 -39.9%, O=C(CN1CCN(c2nc(-c3ccccc3)cs2)CC1)Nc1ccc2c(c1)OCO2 -33.7%, CC(=O)N1[C@H](CN(C)S(=O)(=O)c2ccccc2)[C@H](c2ccccc2)[C@@H]1CO -17.7%, COCC(=O)N(C[C@@H]1N[C@H](CO)[C@H]1c1ccc(C2=CCCC2)cc1)C(C)C 75.5%, Clc1ccc(CSc2nnc(-c3ccncc3)o2)c(Cl)c1 62.1%, CCCNC(=O)Nc1ccc2c(c1)C(=O)N(C)[C@@H]1CC[C@H](CC(=O)O)O[C@H]1CO2 117%, COc1ccccc1NC(=O)Nc1ccc2c(c1)C(=O)N(C)[C@H]1CC[C@H](CC(=O)Nc3ccc4c(c3)COC4)O[C@@H]1CO2 78.8%, CCNC(=O)Nc1ccc2c(c1)C(=O)N(C)[C@H]1CC[C@@H](CC(=O)NCCOC)O[C@@H]1CO2 128%, CN1C(=O)c2cc(NC(=O)Nc3ccccc3Cl)ccc2OC[C@H]2O[C@H](CC(=O)O)CC[C@H]21 75.8%, CCCNC(=O)C[C@H]1CC[C@H]2[C@@H](COc3ccc(NC(=O)c4cc(F)cc(F)c4)cc3C(=O)N2C)O1 50.3%, COC(=O)C[C@@H]1CC[C@@H]2[C@@H](COc3ccc(NC(=O)Nc4cccc(C#N)c4)cc3C(=O)N2C)O1 27.5%, Cc1ccc(S(=O)(=O)NCCCNS(C)(=O)=O)cc1 -0.902%, CN(C)CCCNC(=O)C[C@@H]1CC[C@H]2[C@@H](COc3ccc(NC(=O)c4cccc(F)c4)cc3C(=O)N2C)O1 -29.2%, COC(=O)C[C@@H]1CC[C@H]2[C@@H](COc3ccc(NC(=O)c4ccc(C(F)(F)F)cc4)cc3C(=O)N2C)O1 85.2%, CNC(=O)C[C@H]1CC[C@@H]2[C@H](COc3ccc(NC(=O)Nc4cccc(F)c4)cc3C(=O)N2C)O1 14.6%, CCCCc1cc(=O)oc2cc(C)cc(OC(C)C(=O)O)c12 (stereo not drawn) 21.7%, O=c1c2cc(N3CCOCC3)ccc2[nH]c(=S)n1CCCN1CCCC1 -9.61%, C/C=C/c1ccc([C@@H]2[C@H](CO)N(Cc3ccccn3)[C@H]2CNC(=O)CC)cc1 60.6%, C[C@@H]1CN([C@@H](C)CO)C(=O)c2cc(NC(=O)Nc3ccc(C(F)(F)F)cc3)ccc2O[C@@H]1CN(C)CC1CCCCC1 -104%, CC(C)CC#Cc1ccc2c(c1)O[C@H](CN(C)C(=O)c1cnccn1)[C@H](C)CN([C@H](C)CO)S2(=O)=O -63.4%, c1ccc(CCCNCCCn2cnc3c(OCc4ccccc4)ncnc32)cc1 40.4%, CC(=O)N1[C@H](CN(C(=O)c2ccc(F)cc2)C(C)C)[C@@H](c2ccccc2)[C@@H]1CO 6.52%, CN(C(=O)c1ccccc1Cl)C1CCCCC1 -12.7%, CN1C(=O)c2cc(NC(=O)c3cccc(F)c3)ccc2OC[C@@H]2O[C@@H](CC(=O)O)CC[C@H]21 28.9% [at 30 µM], CNC(=O)C[C@H]1CC[C@H]2[C@H](COc3ccc(NC(=O)c4cccc(F)c4)cc3C(=O)N2C)O1 177%, CCCCC(=O)NC(c1ccccc1OC)c1ccc2cccnc2c1O (stereo not drawn) 4.09%
